According to PubChem BioAssay AID1159580 (chemical genetic matrix, 2015):
About 2,000 (36%) of roughly 5,500 compounds were called active. Another 18% or so got no clear call; they are omitted. Cut-off read from the data, not from the text of the source: active = normalized growth mostly below about 0.91 (no sharp cut-off); inconclusive = no clear call, values can overlap the other calls; inactive = mostly above about 0.92. The list shows a part of the results.

Assay: chemical genetic growth profiling, strain panel (AID 1159580);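 note: tested at 20 µM; growth read once vehicle control cultures reached saturation at 30 °C; 1 = growth at the plate median or of vehicle wells; lower values mean less growth of the strain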
Conditions: growth OD

Measured: normalized growth

O=C1C=CC2=C3c4cc(O)c(O)cc4C[C@@]3(O)COC2=C1
inactive: S. cerevisiae deletion strains, locus YJR066W, strain TOR1, hits give low values 0.935 | S. cerevisiae deletion strains, locus YKL009W, strain mrt4, hits give low values 1.01 | S. cerevisiae deletion strains, locus YKL068W, hits give low values 1.01 | S. cerevisiae deletion strains, locus YKL085W, strain MDH1 (second series), hits give low values 1.01 | S. cerevisiae deletion strains, locus YKL085W, strain MDH1, hits give low values 1.01 | S. cerevisiae deletion strains, locus YKL160W, strain elf1, hits give low values 0.953 | S. cerevisiae deletion strains, locus YKR001C, strain vps1, hits give low values 1.02 | S. cerevisiae deletion strains, locus YKR026C, strain gcn3, hits give low values 0.983 | S. cerevisiae deletion strains, locus YKR091W, strain srl3, hits give low values 0.97 | S. cerevisiae deletion strains, locus YLL001W, strain dnm1, hits give low values 0.976 | S. cerevisiae deletion strains, locus YLL026W, hits give low values 0.986 | S. cerevisiae deletion strains, locus YLL041C, strain sdh2, hits give low values 0.976 | S. cerevisiae deletion strains, locus YLR027C, strain aat2, hits give low values 0.979 | S. cerevisiae deletion strains, locus YLR039C, strain RIC1, hits give low values 1.07 | S. cerevisiae deletion strains, locus YLR058C, strain SHM2, hits give low values 0.997 | S. cerevisiae deletion strains, locus YLR102C, strain apc9, hits give low values 0.992 | S. cerevisiae deletion strains, locus YLR113W, strain HOG1, hits give low values 1.08 | S. cerevisiae deletion strains, locus YLR221C, strain rsa3, hits give low values 0.991 | S. cerevisiae deletion strains, locus YLR258W, strain gsy2, hits give low values 0.971 | S. cerevisiae deletion strains, locus YLR262C, strain YPT6 (second series), hits give low values 0.976 | S. cerevisiae deletion strains, locus YLR262C, strain YPT6, hits give low values 1.08 | S. cerevisiae deletion strains, locus YLR268W, strain sec22, hits give low values 1.03 | S. cerevisiae deletion strains, locus YLR320W, strain mms22, hits give low values 0.995 | S. cerevisiae deletion strains, locus YLR342W, strain FKS1, hits give low values 0.985 | S. cerevisiae deletion strains, locus YLR357W, strain rsc2, hits give low values 0.912 | S. cerevisiae deletion strains, locus YLR370C, strain arc18, hits give low values 0.987 | S. cerevisiae deletion strains, locus YLR371W, strain rom2, hits give low values 0.989 | S. cerevisiae deletion strains, locus YLR384C, strain iki3, hits give low values 0.971 | S. cerevisiae deletion strains, locus YLR418C, strain cdc73, hits give low values 0.991 | S. cerevisiae deletion strains, locus YML016C, strain PPZ1, hits give low values 0.996 | S. cerevisiae deletion strains, locus YML032C, strain rad52, hits give low values 1.02 | S. cerevisiae deletion strains, locus YML120C, strain ndi1, hits give low values 0.983 | S. cerevisiae deletion strains, locus YML124C, strain tub3, hits give low values 1 | S. cerevisiae deletion strains, locus YMR058W, strain fet3, hits give low values 0.941 | S. cerevisiae deletion strains, locus YMR078C, strain ctf18, hits give low values 0.996 | S. cerevisiae deletion strains, locus YMR125W, strain sto1, hits give low values 0.954 | S. cerevisiae deletion strains, locus YMR129W, hits give low values 1 | S. cerevisiae deletion strains, locus YMR205C, strain PFK2, hits give low values 0.98 | S. cerevisiae deletion strains, locus YMR223W, strain ubp8, hits give low values 0.975 | S. cerevisiae deletion strains, locus YMR231W, strain pep5, hits give low values 0.957 | S. cerevisiae deletion strains, locus YMR307W, strain GAS1, hits give low values 0.991 | S. cerevisiae deletion strains, locus YNL067W, strain RPL9B, hits give low values 0.994 | S. cerevisiae deletion strains, locus YNL071W, strain lat1, hits give low values 0.982 | S. cerevisiae deletion strains, locus YNL128W, strain TEP1, hits give low values 0.998 | S. cerevisiae deletion strains, locus YNL153C, strain GIM3, hits give low values 0.963 | S. cerevisiae deletion strains, locus YNL183C, strain NPR1, hits give low values 0.971 | S. cerevisiae deletion strains, locus YNL209W, strain ssb2, hits give low values 0.987 | S. cerevisiae deletion strains, locus YNL233W, strain BNI4, hits give low values 0.992 | S. cerevisiae deletion strains, locus YNL248C, strain rpa49, hits give low values 0.969 | S. cerevisiae deletion strains, locus YNL250W, strain rad50, hits give low values 0.954 | S. cerevisiae deletion strains, locus YNL271C, strain bni1, hits give low values 0.982 | S. cerevisiae deletion strains, locus YNL298W, strain CLA4, hits give low values 0.996 | S. cerevisiae deletion strains, locus YNL307C, strain MCK1, hits give low values 1 | S. cerevisiae deletion strains, locus YNL322C, strain KRE1 (second series), hits give low values 0.971 | S. cerevisiae deletion strains, locus YNL322C, strain KRE1, hits give low values 1.01 | S. cerevisiae deletion strains, locus YNR049C, strain mso1, hits give low values 0.977 | S. cerevisiae deletion strains, locus YNR052C, strain pop2, hits give low values 0.967 | S. cerevisiae deletion strains, locus YOL012C, strain htz1 0.978 | S. cerevisiae deletion strains, locus YOL147C, strain pex11, hits give low values 0.998 | S. cerevisiae deletion strains, locus YOR001W, strain rrp6, hits give low values 0.968 | S. cerevisiae deletion strains, locus YOR061W, strain CKA2, hits give low values 1.01 | S. cerevisiae deletion strains, locus YOR069W, strain VPS5, hits give low values 0.993 | S. cerevisiae deletion strains, locus YOR070C, strain gyp1, hits give low values 0.967 | S. cerevisiae deletion strains, locus YOR080W, strain dia2, hits give low values 0.979 | S. cerevisiae deletion strains, locus YOR083W, strain WHI5, hits give low values 0.959 | S. cerevisiae deletion strains, locus YOR106W, strain vam3, hits give low values 0.931 | S. cerevisiae deletion strains, locus YOR136W, strain idh2, hits give low values 0.998 | S. cerevisiae deletion strains, locus YOR144C, strain elg1, hits give low values 1.01 | S. cerevisiae deletion strains, locus YOR184W, strain ser1, hits give low values 1.08 | S. cerevisiae deletion strains, locus YOR231W, strain MKK1, hits give low values 1.02 | S. cerevisiae deletion strains, locus YOR265W, strain rbl2, hits give low values 0.986 | S. cerevisiae deletion strains, locus YOR270C, strain vph1, hits give low values 1.01 | S. cerevisiae deletion strains, locus YOR290C, strain snf2, hits give low values 0.946 | S. cerevisiae deletion strains, locus YOR316C, strain cot1, hits give low values 1 | S. cerevisiae deletion strains, locus YPL051W, strain arl3, hits give low values 0.968 | S. cerevisiae deletion strains, locus YPL055C, strain LGE1, hits give low values 1.04 | S. cerevisiae deletion strains, locus YPL078C, strain atp4, hits give low values 0.992 | S. cerevisiae deletion strains, locus YPL106C, strain sse1, hits give low values 0.944 | S. cerevisiae deletion strains, locus YPL240C, strain hsp82, hits give low values 0.99 | S. cerevisiae deletion strains, locus YPL241C, strain CIN2, hits give low values 1.01 | S. cerevisiae deletion strains, locus YPL256C, strain CLN2, hits give low values 1 | S. cerevisiae deletion strains, locus YPR119W, strain clb2, hits give low values 0.996 | S. cerevisiae deletion strains, locus YPR141C, strain kar3, hits give low values 0.993 | S. cerevisiae deletion strains, locus YPR163C, strain tif3, hits give low values 1 | S. cerevisiae deletion strains, locus YPR167C, strain met16, hits give low values 0.978 | S. cerevisiae deletion strains, strain wtn01, hits give low values 1.03 | S. cerevisiae strains, strain wild type, hits give low values 1.03
